# Measurements from PubChem BioAssay (NCI).
# This is part of a sample that, as a whole, favours compounds with a hit. Of some 83,000 tested, about 20% had one in any assay.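 Cells were grown in 96-well plates and exposed to the test compound at a single concentration for 48 hours; results are reported as percent growth, with values below 10 considered active.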 Values without a mark were called inactive. Active and inactive are the calls of the source.
# How the values were obtained:
# Assay in all cases: NCI-60 one-dose screen, 48 h (100 = growth as untreated, 0 = no growth, -100 = all killed)
# Conditions in all cases: 10 µM unless noted
# [1] = test system: SR leukemia
# [2] = test system: RPMI-8226 leukemia
# [3] = test system: OVCAR-8 ovarian
# [4] = test system: OVCAR-5 ovarian
# [5] = test system: OVCAR-4 ovarian
# [6] = test system: SK-OV-3 ovarian
# [7] = test system: IGROV1 ovarian
# [8] = test system: OVCAR-3 ovarian
# [9] = test system: HS 578T breast
# [10] = test system: NCI/ADR-RES ovarian
# [11] = test system: T-47D breast
# [12] = test system: BT-549 breast
# [13] = test system: MDA-MB-435 melanoma
# [14] = test system: SW-620 colon
# [15] = test system: MCF7 breast
# [16] = test system: HCT-116 colon
# [17] = test system: HCC-2998 colon
# [18] = test system: KM12 colon
Structure (SMILES),growth [1],growth [2],growth [3] [%],growth [4] [%],growth [5],growth [6],growth [7],growth [8],growth [9],growth [10],growth [11] [%],growth [12] [%],growth [13],growth [14],growth [15],growth [16] [%],growth [17] [%],growth [18]
CN(Cc1ccccc1)S(=O)(=O)/N=C1\NC(=O)NC1=C(Cl)Cl,-0.359% (active),-1.12% (active),93.9,11.9,91.8%,110%,3.38% (active),-81.7% (active),96.7%,81.5%,56.8,94.6,79.6%,-49.5% (active),12.6%,21.3,71.8,4.88% (active)
Cc1ccc(-c2nnc(SCc3ccc(O)c4ncccc34)o2)cc1,32.8%,12.8%,12.2,58.2,15.8%,14.1%,13.7%,28.4%,15.5%,10.7%,13.4,30,–,14.1%,10.6%,18.5,34.4,–
COc1cc(Nc2c(C#N)cnn3cc(-c4cnn(CC(C)(C)O)c4)cc23)ccc1Cl,24.3%,40.2%,46.9,43.8,42.6%,4.19% (active),4.87% (active),57.6%,61.9%,46.5%,45.1,85.5,38.3%,56.5%,48%,40.2,84.8,19.1%
N#Cc1cccc(CN2CCc3ncn(Cc4ccc(Cl)cc4)c(=O)c3C2)c1,36.2%,22.4%,24.3,23.8,16.5%,22.8%,44.1%,21.7%,35.9%,14.7%,30.7,29.7,18.4%,33.2%,15.5%,19.5,13.9,29.7%
COc1cc(OC)cc(C(=O)Nc2cccc(C#Cc3cccc4[nH]nc(N)c34)c2)c1,16.6%,18.6%,31.2,39.5,53.9%,39.1%,20.4%,12.2%,-21.9% (active),34.2%,31.2,33.7,-38.1% (active),15.9%,26.2%,13,43.3,12%
O=C1[C@H]2Cc3c([nH]c4ccccc34)[C@@H](c3ccc(Cl)cc3)N2C(=O)CN1C1CCN(Cc2ccccc2)CC1,10.4%,17%,72.7,74.8,49.1%,79.7%,33.5%,47.7%,68.1%,51.3%,55.9,83.9,43.8%,62.5%,12.6%,33,–,47.7%
CCN1CCN(Cc2cn(-c3ccc(S(N)(=O)=O)cc3)nn2)CC1,102%,109%,102,108,108%,105%,107%,112%,102%,111%,105,130,107%,106%,97.4%,103,–,104%
Cc1ccc(NC(=O)c2ccc(CN3CCOCC3)c(C(F)(F)F)c2)cc1Oc1ccc(-c2[nH]nc3ncnc(N)c23)cc1,55.5%,44.6%,70.9,72,72.7%,71.6%,74.2%,93.2%,62.8%,87.9%,11,66.8,47.7%,110%,55.8%,55.4,–,25.4%
NC(N)=Nc1ccc(Oc2cccc(NC(N)=Nc3ccc(Cl)c(C(F)(F)F)c3)c2)cn1,-16.4% (active),27.9%,53.5,41.8,52.7%,48.3%,-19.7% (active),3.55% (active),33.2%,95.4%,32.9,60.4,46.4%,38.5%,20.2%,15.8,–,24.7%
COc1ccc(COc2ccc(/C=C3\C(=O)Nc4ccccc43)cc2OC)cc1,102%,104%,101,99.9,99.8%,119%,107%,115%,105%,106%,113,92.1,106%,99.1%,94%,108,102,104%
O=C(Cn1cc(-c2ccccc2)nn1)Nc1nc(-c2ccc(Cl)cc2)cs1,98.6%,99.3%,101,104,92.7%,94.7%,108%,123%,106%,102%,95,98.1,–,108%,87%,108,105,108%
COc1cc(/C=C2\C(=O)Nc3ccccc32)ccc1OCc1ccc(Cl)cc1,93.8%,97.5%,102,101,99.1%,111%,102%,106%,105%,100%,107,109,106%,96.6%,69.5%,86.9,–,99.6%
CS(=O)(=O)c1ccc(-n2cc(/C=N/O)c(-c3ccccc3)n2)cc1,30.3%,70.9%,84.2,98.6,77.6%,109%,-26.2% (active),94.4%,95.4%,84.4%,59.1,60.7,85.9%,104%,21.5%,92.1,–,96.9%
CCOC(=O)c1c(N)c(C#N)cn1-c1cc(OC)c(OC)c(OC)c1,105%,104%,102,96,107%,135%,105%,119%,99.5%,110%,112,107,103%,98.8%,91.1%,113,115,108%
O=C1CCC(N2C(=O)c3ccc(NS(=O)(=O)c4ccccc4OC(F)(F)F)cc3C2=O)C(=O)N1 (stereo unspecified),77.4%,61%,10.9,85.3,22.8%,82.3%,23.5%,86.2%,13.7%,19.7%,16.2,14.8,64.4%,20.2%,44.5%,96.8,11,40.6%
O=C(CSc1nnc(-c2ccc(Cl)cc2)n1-c1ccccc1)Nc1cccc(Cl)c1,21.4%,34.5%,62.4,71.7,-5.99% (active),126%,46.7%,82%,54.4%,50.4%,48.2,61.6,72.9%,49.8%,65.1%,12.8,–,71.9%
O=C(NNc1nc2cc(F)ccc2n2c(CN3CCC(O)C3)ccc12)c1cnccn1 (stereo unspecified),6.32% (active),27.4%,13.8,41.4,18.9%,8.37% (active),18.2%,34.9%,75.9%,2.49% (active),13,29.5,27.8%,24.6%,8.92% (active),17.9,38.5,24.9%
